# Test results published in PubChem BioAssay AID588855 (National Center for Advancing Translational Sciences (NCATS), 2011).
# The campaign covered roughly 410,000 compounds. About 5,000 (1.2%) were called active. Another 13% or so got no clear call; they are omitted. This excerpt belongs to a sample that is enriched for actives. Values without a mark were called inactive. Calls come from the whole dose curve; as a rule, active = well fitted inhibition curve with a large enough effect; inconclusive = small, poorly fitted or top-dose-only effect; inactive = no such curve, though single readings can be large or run the other way.
# Assay: qHTS for Inhibitors of TGF-b; note: nearly all actives have a fitted effect of over 65% in size
# Settings: HepG2 CAGA-GFP TGF-b/SMAD3 reporter, GFP fluorescence, 18 h, TGF-beta stimulated, 500 pg/mL final; series mostly up to 46.1 µM; activity, negative = inhibition: at the top concentration
# Excerpt: TGF-b is a main component in the TGF-b signaling pathway which plays diverse roles in cellular and development pathways. TGF-b is the mediated by the transcription factors Smads. Although the Smad-dependent pathway is the primary canonical TGF-b signaling node, TGF-b1 can also activate alternative signaling pathways, including those involving MAPK (ERK, JNK and p38). This interaction may mediate or enhance Smad-dependent responses, or can exert Smad-independent effects. The complexity of this signaling cascade allows the TGF-b superfamily to perform unique, overlapping or redundant functions. We believe that targeting the TGF-beta pathway at the Smad-transcription factor level may eliminate the consequences of disrupting the entire pathway and offer specificity without affecting other signaling pathways. Smad3 is the primary transducer of TGF-b's signals and Smad3 regulates many functions attributed to TGF-b signaling. We hypothesize that Smad3 inhibitors will selectively eliminate Smad3-specific TGF-beta signals without undesired off-target effects. We aim to identify Smad3-small molecule antagonists using a quantitative high throughput screening (qHTS) approach.
# A high-throughput assay was developed to screen the NIH Molecular Libraries Small Molecule Repository (MLSMR). This is a cell based assay, where TGF-b is tagged with GFP. A counterscreen is run that looks at cytotoxicity (please see summary AID).
# MH087449NIH Chemical Genomics Center [NCGC]
# NIH Molecular Libraries Probe Centers Network [MLPCN]
# Assay Submitter (PI): Sushil Rane, National Institute of […]
# Suspensions of trypsinized HEPG2 CAGA-GFP cells were dispensed into white, tissue culture-treated, solid 1536-well plates at 5uL/well (1000 cells/well final concentration) in DMEM medium supplemented with 1% FBS. Plates were incubated at 37 degrees C for 2 hours, after which 23 nL of compounds or DMSO were delivered to each well using a pin tool. One uL of recombinant TGF-beta in DMEM (1% FBS) was then dispensed (500 pg/mL final concentration), and plates were incubated at 37 degrees C for 18 hours. The plates were measured on an Acumen eX3 Explorer plate reader for GFP fluorescence (ex488/em500-530). GFP values were calculated by determining the mean GFP fluorescence of individual cells, and compiling these values for each well to determine a total well GFP signal. The %Activity was determined from the corrected fluorescence values. A titration of the known TGF-B inhibitor SB431542 was included to monitor plate performance, while unstimulated HEPG2 (-TGF-B) control wells were used to normalize %Activity of identified inhibitors; unstimulated wells corresponded to 100%Activity (full inhibition), while stimulated cell controls (+DMSO) were used to normalize 0%Activity (no inhibition).
# Concentration-response curves were fitted to the signals arising from the resulting fluorescence. The concentration-effect curves were then classified based on curve quality (r2), response magnitude and degree of measured activity, and compounds were subsequently categorized based on their curve class.
# Potency is the fitted concentration of half-maximal effect.
Structure (SMILES),"activity, negative = inhibition",Potency
COc1ccc(NC(=O)Cn2c(=O)n(CCC(C)C)c(=O)c3cccnc32)cc1Cl,-6.53%,–
Cc1ccc(C)c(N2CCN(c3ccc4cc(S(=O)(=O)N5CCC(C)CC5)ccc4n3)CC2)c1,15.4%,–
COc1cn(CC(=O)Nc2cccc(C)c2C)c(CN2CCCCC2)cc1=O,26.1%,–
Cc1ccc(N2CC(C(=O)Nc3ccc(N(C)C)cc3)CC2=O)cc1Cl (stereo not given),0.536%,–
CCOc1n[nH]c(-c2ccccc2)n1,-5.85%,–
COc1c(Cl)cc(Cl)cc1C(=O)Nc1cccc2cccnc12,17.3%,–
Cc1cccc(C)c1NC(=O)CN(C)C(=O)CCC(=O)c1ccccc1,2.94%,–
COc1ccccc1CNC(=O)c1ccc(-n2c(C)cc3c2CCCC3)cc1,-1.18%,–
COc1ccc(S(=O)(=O)NCCOc2ccccc2)cc1F,16.2%,–
CC(C)(CCl)C(=O)Nc1ccc(Sc2ccc(F)cc2)cc1,0%,–
O=C(Nc1ccccc1C(F)(F)F)c1nc(S(=O)(=O)Cc2ccccc2F)ncc1Cl,–,3.16 µM (active)
CCOC(=O)Nc1ccc2c(c1)N(C(=O)CCCl)c1ccccc1[S@]2=O,–,7.08 µM (active)
CC(=O)c1cccc(NC(=S)N2CCCC2)c1,1.35%,–
Cc1c(Cl)cccc1NC(=O)C1CCCN(c2ncnc3onc(C)c23)C1 (stereo not given),-13.3%,–
CC(=O)c1nn(-c2ccc(OC(F)(F)F)cc2)nc1Nc1ccccc1,-3.72%,–
COc1ccc(-c2nc(C)c(CCNC(=O)c3ccc(C(F)(F)F)cc3)s2)cc1OC,11.9%,–
O=C(CC(NCc1cccnc1)C(=O)O)Nc1ccc(O)cc1 (stereo not given),3.04%,–
COc1cccc(CNC(=O)CCC(=O)N2CC3CCCN3c3ccccc32)c1 (stereo not given),1.62%,–
CCn1c2ccccc2c2cc(CC(N)=O)ccc21,10.2%,–
COc1ccccc1CC1(C)C(=O)Nc2ccc(OC(F)(F)F)cc21 (stereo not given),–,20 µM (active)
Cc1ccc(C)c(S(=O)(=O)N2CCN(C(=O)Nc3ccccc3)CC2)c1,-17.8%,–
COc1cccc(Nc2nc3ccccc3c3nncn23)c1,-9.39%,–
CCn1cc(C(=O)NCCc2ccccc2)c(=O)c2cc(S(=O)(=O)N3CCCCCC3)ccc21,-16.6%,–
COc1cc(NC(=O)c2nc3ccccc3nc2C)cc(OC)c1OC,25.6%,–
S=C(NCC1COc2ccccc2O1)Nc1ccc(Br)cc1 (stereo not given),–,22.4 µM (active)

Structure (SMILES),"activity, negative = inhibition",Potency
COc1cc2nc(NCC(C)c3ccccc3)n3nc(-c4ccccc4)nc3c2cc1OC (stereo not given),1.87%,–
CC(=O)c1ccc(NC(=O)CSc2nnc(NC(=O)Nc3ccccc3)s2)cc1,-0.835%,–
COc1ccc(OC)c(-c2csc(-c3c(N)c(C(=O)c4ccccc4)n4ccccc34)n2)c1,9.43%,–
CCn1c(=O)cc(OCC(=O)Nc2cc(Cl)c(OC)cc2OC)c2ccccc21,-0.391%,–
CCOc1ccc(C(NC(=O)c2cc(OC)c(OC)c(OC)c2)c2cc(Cl)c3cccnc3c2O)cc1 (stereo not given),-19.5%,–
COc1cc(CC(=O)Nc2nc(-c3ccc(F)c(F)c3)cs2)cc(OC)c1OC,–,11.2 µM (active)
CC(C)c1ccccc1OCC(O)CN(CC(O)COc1cccc2ccccc12)C(C)C (stereo not given),–,15.8 µM (active)
COC(=O)c1cc(C(=O)N(Cc2ccccc2)c2ccccn2)cc([N+](=O)[O-])c1,6.92%,–
Cc1ccc(-c2cccc([C@H]3[C@@H]4C=CC[C@@H](C)[C@@H]4C(=O)N3Cc3ccccc3)c2)cc1,–,20 µM (active)
COc1ccc(/C=C/C(=O)c2ccc(NS(=O)(=O)c3ccc(C)cc3)cc2)cc1O,–,12.6 µM (active)
CCCCN(C)CCCNC(=O)CN1N=C(c2ccc(OC)cc2)CCC1=O,0%,–
Cc1ccccc1CNC(=O)C(=O)NCC(c1cccs1)S(=O)(=O)c1cccs1 (stereo not given),4.69%,–
COc1ccccc1CNc1ccc(-c2nc(-c3ccccc3C)no2)cc1[N+](=O)[O-],-9.17%,–
CC(C)c1ccc2c(c1)c(SC(C)(C)C)c(CC(C)(C)C(=O)O)n2Cc1ccc(Cl)cc1,–,10 µM (active)
COc1ccc(NS(=O)(=O)c2ccc(N3CCOCC3)c(NC(=O)/C=C/C(=O)O)c2)cc1,5.91%,–
Cc1ccc2cccc([N+](=O)[O-])c2n1,-20.7%,–
CN(c1ccccc1)S(=O)(=O)c1cc(C(=O)N2CCN(c3ncccn3)CC2)ccc1Cl,-18.2%,–
CCC(C)N1C(=O)S/C(=C/c2ccc(Sc3nc4ccccc4[nH]3)o2)C1=O (stereo not given),–,11.2 µM (active)
Cc1ccc(NC(=O)Nc2nnc(-c3ccncc3)s2)cc1,–,11.2 µM (active)
CCOC(=O)c1cc(OC(=O)c2ccccc2Cl)n(-c2ccccc2)n1,-17.4%,–
CN(C)CCNC(=O)c1ccc(-c2cn3c(-c4ccc(Oc5ccccc5)cc4)cnc3cn2)cc1,–,11.2 µM (active)
Cc1nnc(NCc2ccccc2)c2c1nnn2Cc1ccc(F)cc1,5.18%,–
S=c1[nH]c(=S)c2n[nH]nc2[nH]1,4.69%,–
CCOc1ccc(NC(=O)c2c(NC(=O)Cc3ccccc3)sc3c2CCC(C)C3)cc1 (stereo not given),-6.64%,–
O=C1O/C(=C\c2ccc(O)cc2)C(O)=C1c1ccc(O)cc1,5.93%,–

Structure (SMILES),"activity, negative = inhibition",Potency
COc1ccc(N=C2SC(C(=O)Nc3ccc(F)cc3)CC(=O)N2C)cc1 (stereo not given),3.67%,–
COc1ccc(C2=NC(c3ccncc3)=Nc3ccc(Br)cc3N2)cc1,-2.9%,–
O=C(C1COc2ccccc2O1)N(Cc1cccnc1)c1nc2c(F)cc(F)cc2s1 (stereo not given),-13.3%,–
CC(=O)N(CN1C(=O)C2CC=CCC2C1=O)c1cccc(Cl)c1 (stereo not given),-19.6%,–
CNc1nc(Nc2ccc(C)c(Cl)c2)nc(N)c1[N+](=O)[O-],–,11.2 µM (active)
CCC(=O)Nc1ccc(Nc2nc(Cl)nc(Nc3ccc(NC(=O)CC)cc3)n2)cc1,23.4%,–
Cc1ccc(C(C)C)c(OCCSc2nc3ccccc3n2CC(=O)O)c1,-8.84%,–
COc1ccc(OC)c(CNC(=O)c2c3c(nc4ccccc24)C(=O)N(C2CCCCC2)C3)c1,17.7%,–
COc1ccc(OCCCn2c(C)nc3cc(C)c(C)cc32)cc1,-10.2%,–
CN(Cc1ccccc1)C(=O)CSc1nc2ccccc2[nH]1,-5.19%,–
O=C1[C@H]2[C@@H](c3ccc(Cl)cc3)N3C(=O)N(c4cccc(F)c4)C(=O)[C@@]3(Cc3ccccc3)[C@H]2C(=O)N1C1CCCCC1,-18.1%,–
CN(NC(=O)c1ccccc1F)c1nc(C(F)(F)F)nc2ccccc12,-21.4%,–
CSc1nc(=O)c2c(n1C)NC(=O)CC2c1ccccc1OC(C)C (stereo not given),-2.01%,–
COc1ccc(C(=O)NCc2ccc(C)cc2)cc1S(=O)(=O)N1CCCC1,-0.243%,–
O=C(NCc1ccccc1)c1ccc2c(c1)nc1n2CCCCC1,-14.4%,–
COc1ccc(N2CCN(CCNC(=O)c3nnc(Cc4c(F)cccc4Cl)o3)CC2)cc1,0%,–
C[C@H]1CN(c2ccc(Br)cc2)C(=O)[C@@H]1CC(=O)Nc1ccc(Br)cc1,14.4%,–
COc1cc(Nc2nc3ccc(Cl)cc3n3cnnc23)cc(OC)c1OC,39.4%,–
Cc1ccc(Cn2c(=O)n(CCCC(=O)NCc3ccccc3Cl)c(=O)c3ccccc32)cc1,3.91%,–
NC(=O)C1CCN(C(=O)c2cccc(NC(=O)c3nsc4ccccc34)c2)CC1,-22.1%,–
CCOc1ccccc1NC(=O)Cn1c(=O)n(Cc2ccco2)c(=O)c2sc3ccccc3c21,-0.989%,–
CCOC(=O)c1ccc(NC(=O)CC2C(=O)N(c3cccc(OC)c3)C(=O)N2C2CCCCC2)cc1 (stereo not given),-42.9%,–
O=S(=O)(Nc1ccccc1Cl)c1cccc2nsnc12,-3.12%,–
Cc1csc(NC(=S)Nc2cccc(Cl)c2)n1,–,8.91 µM (active)
Nc1ncnc2nnsc12,9.53%,–

Structure (SMILES),"activity, negative = inhibition",Potency
Cc1ccc(OCC(=O)OCc2cc(=O)n3nc(C4CC4)sc3n2)cc1C,4.88%,–
O=C1NC[C@H](Cc2ccc(O)cc2)N(C[C@H]2CCCN2C[C@H](Cc2ccccc2)N2C[C@H](Cc3ccccc3)N(CCc3ccccc3)C(=O)C2=O)C1=O,-8.11%,–
Cc1ccc(CCNC(=O)c2ccc(CS(=O)(=O)Cc3cccc(C)c3)o2)cc1,-36%,–
COc1ccc(CNc2nc(-c3ccc(Cl)cc3)nn2S(=O)(=O)c2ccc(C)cc2)cc1,-14.6%,–
Brc1nc2ncnc(NCc3ccco3)c2[nH]1,17.8%,–
Cc1nn(-c2ccc(N3CCCCC3)nn2)c(C)c1CCC(=O)NCc1ccc(F)cc1,-26.8%,–
O=C(NCc1cccs1)c1cc(-c2ccccn2)nc2ccc(Br)cc12,5.1%,–
O=C(O)C1CC=CC2CCN(C3CCCCC3)C(=O)C21 (stereo not given),-5.85%,–
Cc1cccc(-n2ncc(C(=O)N3CCc4ccccc4C3)c2C2CCN(C(=O)OC(C)(C)C)CC2)c1,2.06%,–
COc1ccc(-n2c(=O)c3ccccc3n(Cc3ccccc3Cl)c2=O)cc1,-14.6%,–
O=C(CSc1ncnc2scc(-c3ccccc3)c12)NCc1ccc2c(c1)OCO2,-23.1%,–
CCCC(=O)Nc1ccc2oc(-c3ccc(O)c(Br)c3)nc2c1,0.0308%,–
CC(=O)c1cccc(NC(=O)c2nc(-c3ccccc3)n(-c3cccc(C)c3)n2)c1,-25.9%,–
CC1CCc2c(nc3ncnn3c2Nc2ccc(OC(F)(F)F)cc2)C1 (stereo not given),–,15.8 µM (active)
COc1ccc(C(=O)NCCNc2ccc([N+](=O)[O-])cn2)cc1,1.81%,–
Cc1cccc(N2CCN(C3=C(c4ccccc4)C(=O)c4ccccc43)CC2)c1C,17%,–
COC(=O)CCc1ccccc1S(=O)(=O)N(CCC(=O)OC)Cc1ccccc1,-14.8%,–
CCc1ccc(NC(=O)CSc2nc3c([nH]c4ccccc43)c(=O)n2-c2cccc(OC)c2)cc1,-9.35%,–
CCOC(=O)c1ccc(N2C(=O)c3n[nH]c(-c4ccco4)c3C2c2ccc(O)cc2)cc1 (stereo not given),–,15.8 µM (active)
CCc1nc2c(OCc3ccc(Cl)cc3Cl)cccn2c1N(C)C(=O)C(C)C,–,12.6 µM (active)
FC(F)(F)c1cc(Nc2nc3ccccc3c3nncn23)ccc1Cl,–,17.8 µM (active)
CCc1cccc(CC)c1NC(=S)NCc1ccc2[nH]c(C)cc2c1,-7.74%,–
O=C(CC(c1cccs1)N1Cc2ccccc2C1=O)Nc1ccc(F)c(F)c1 (stereo not given),-4.52%,–
N=C1C(c2nc3ccccc3s2)=C(O)CN1NC(=O)c1ccc([N+](=O)[O-])cc1,–,7.08 µM (active)
Cc1ccc(C(=O)Nc2ccccc2F)cc1S(=O)(=O)N1CCOCC1,10.2%,–
